Laboratory results from PubChem BioAssay (NCATS).
Values joined by “and” are separate entries in the source; they are usually repeats but may differ in a detail not shown here. Equal values may be shown once. Results filed as inconclusive are left out. A call without a number means that no potency is given here. Active and inactive are the calls of the source. Calls come from the whole dose curve; as a rule, active = well fitted curve in the direction sought with a large enough effect; inconclusive = small, poorly fitted or top-dose-only effect, or another doubt; inactive = no such curve, though single readings can be large; an effect the other way counts as inactive or inconclusive.

Assays:
[1] = system: Zika virus NS2B-NS3 protease; assay: Primary screen GU AMC qHTS for Zika virus inhibitors (AID 1347154); note: nearly all actives have a fitted effect of over 70% in size
How it was run: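 Unlinked Zika NS2B hydrophilic domain–NS3 protease complex at 25 nM in 10 mM Tris-HCl pH 8.0, 0.01% Tween 20, with an AMC peptide substrate. Fluorescence change (340/450 nm) over 15 min at room temperature, normalized to controls, fitted to 4-parameter Hill.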

[2] = system: Zika virus NS2B-NS3 protease (unlinked complex); assay: Primary screen GU Rhodamine qHTS for Zika virus inhibitors: Unlinked NS2B-NS3 protease assay (AID 1347159); note: nearly all actives have a fitted effect of over 60% in size; note: potency is the fitted concentration of half-maximal effect
How it was run: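 A qHTS format was used, with compound concentrations ranging up to 114 microM. Each compound was preincubated with 25 nM NS2B-NS3 protease, and the substrate was then added at 1.5 microM. Curves were fitted with a 4-parameter Hill model.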

[3] = system: Zika virus NS2B-NS3 protease (linked construct); assay: Primary screen NINDS Rhodamine qHTS for Zika virus inhibitors (AID 1347160); note: nearly all actives have a fitted effect of over 55% in size; note: potency is the fitted concentration of half-maximal effect
How it was run: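 Kinetic fluorescence (Ex 480 nm, Em 540 nm) over 15 min with 1.5 microM Rhodamine110 peptide and 25 nM linked protease.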

[4] = ZIKV-mCherry secondary qHTS for Zika virus inhibitors (AID 1347158); note: top concentration of the series differs between compounds
How it was run: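 Vero, 5,000 cells/well, o/n 37 °C; cpd pin-transferred in DMSO; ZIKV-mCherry MOI 1, 48-72 h 37 °C; 32% PFA stock fix, Hoechst; imaged 10x DAPI/mCherry; mCherry+ threshold 450 RFU; % infection.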

[5] = Confirmatory screen NINDS Rhodamine qHTS for Zika virus inhibitors (AID 1347161); note: potency is the fitted concentration of half-maximal effect; nearly all actives have a fitted effect of over 60% in size
How it was run: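 Rhodamine110-peptide cleavage (1.5 µM substrate) by 25 nM linked NS2B-NS3 enzyme at pH 8.0 (Tris, Tween 20), after 15 min RT preincubation with compounds; 15-min fluorescence change normalized to controls and Hill-fitted.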

**Q.** Which Potency [1] does the source give for CCOC(=O)Nc1ccc(NCc2ccc(F)cc2)cc1N here?
**A.** inactive

**Q.** And the Potency [2]?
**A.** inactive

**Q.** And the Potency [3]?
**A.** inactive

**Q.** Which Potency [1] does the source give for CCN(CC)C(=O)c1ccc(C2=CC3(CCNCC3)Oc3cccc(O)c32)cc1 here?
**A.** inactive

**Q.** What about the Potency [2] of the same compound?
**A.** inactive

**Q.** What about the Potency [3] of the same compound?
**A.** inactive

**Q.** What does the source list for O=c1[nH]c2ccc(Cl)cc2c(N[C@@H]2CN3CCC2CC3)c1-c1nc2ccccc2[nH]1?
**A.** Potency [1]: inactive; Potency [3]: inactive

**Q.** What does the source list for Cc1ccccc1-n1c(Cn2ncc3c(N)ncnc32)nc2cccc(C)c2c1=O?
**A.** Potency [1]: inactive; Potency [2]: inactive; Potency [3]: inactive

**Q.** Which results are given for O=C(NCC1CCOCC1)c1cnc(Nc2ccc(Cl)cc2Cl)nc1C(F)(F)F?
**A.** Potency [1]: inactive; Potency [3]: inactive

**Q.** For CC(=O)Nc1ccc(OC[C@](C)(O)C(=O)Nc2ccc([N+](=O)[O-])c(C(F)(F)F)c2)cc1, which Potency [1] is on record?
**A.** inactive

**Q.** What about the Potency [2] of the same compound?
**A.** inactive

**Q.** And the Potency [3]?
**A.** inactive

**Q.** With CCOCCOC(C)=O as the compound, how does the Potency [1] read?
**A.** inactive

**Q.** Which results are given for O=C(N[C@@H](COc1ccc2[nH]c(=O)[nH]c2c1)c1ccccc1)c1cccn(Cc2ccc(F)c(F)c2)c1=O?
**A.** Potency [1]: inactive; Potency [2]: inactive; Potency [3]: inactive

**Q.** What does the source list for COc1ccc(N(C(=O)Oc2c(C)cccc2C)c2ccnc(Nc3ccc(N4CCN(C)CC4)cc3)n2)c(OC)c1?
**A.** Potency [1]: inactive; Potency [3]: inactive

**Q.** Which Potency [1] does the source give for c1ccc2c(CN3CCNCC3)cccc2c1 here?
**A.** inactive

**Q.** What does the source list for CCc1c(C(=O)C(N)=O)c2c(OCC(=O)O)cccc2n1Cc1ccccc1?
**A.** Potency [1]: inactive; Potency [2]: inactive; Potency [3]: inactive

**Q.** Which results are given for CC(C)(C)NC[C@H](O)c1ccc(O)cc1Cl?
**A.** Potency [1]: inactive; Potency [3]: inactive

**Q.** Which Potency [1] does the source give for CC(C)[C@]12O[C@H]1[C@@H]1O[C@]13[C@]1(O[C@H]1C[C@H]1C4=C(CC[C@@]13C)C(=O)OC4)[C@@H]2O here?
**A.** inactive

**Q.** What about the Potency [3] of the same compound?
**A.** inactive

**Q.** For COc1ccc2c(c1)[C@]13CCCCC1C(C2)N(C)CC3 (stereo partly drawn), which Potency [1] is on record?
**A.** inactive

**Q.** Which Potency [1] does the source give for C1=C2CCCN[C@H]2[C@@H]2C[C@H]1[C@@H]1CCCCN1C2 here?
**A.** inactive

**Q.** With CCN1CCN(C(=O)Cc2ccc(Nc3ncc(F)c(Nc4ccc(C(=O)Nc5ccccc5Cl)cc4)n3)cc2)CC1 as the compound, how does the Potency [1] read?
**A.** inactive

**Q.** And the Potency [3]?
**A.** inactive

**Q.** With CC1=C(C(=O)O)N2C(=O)[C@@H](N)[C@H]2SC1 as the compound, how does the Potency [1] read?
**A.** inactive

**Q.** For CC(C)N(CCNC(=O)CN1CCCC1=O)C(C)C, which Potency [1] is on record?
**A.** inactive

**Q.** And the Potency [2]?
**A.** inactive

**Q.** What about the Potency [3] of the same compound?
**A.** inactive

**Q.** What does the source list for Cc1ccccc1-n1c(Cn2cnc3c(N)ncnc32)nc2cccc(C)c2c1=O?
**A.** Potency [1]: inactive; Potency [2]: inactive; Potency [3]: inactive

**Q.** With CCNC(=O)C[C@@H]1N=C(c2ccc(Cl)cc2)c2cc(OC)ccc2-n2c(C)nnc21 as the compound, how does the Potency [1] read?
**A.** inactive

**Q.** And the Potency [2]?
**A.** inactive

**Q.** What does the source list for CC1(N2CCC(n3c([C@@H]4CCCNC4)nc4ccccc43)CC2)CCCCCCC1?
**A.** Potency [1]: inactive; Potency [2]: inactive; Potency [3]: inactive

**Q.** What does the source list for O=C(Oc1ccc([N+](=O)[O-])cc1)N1CCC(C(O)(c2ccc3c(c2)OCO3)c2ccc3c(c2)OCO3)CC1?
**A.** Potency [1]: inactive; Potency [3]: inactive

**Q.** Which Potency [1] does the source give for O=C1C=CC[C@@H]2[C@H]3CCCN4CCC[C@@H](CN12)[C@@H]34 here?
**A.** inactive

**Q.** And the Potency [2]?
**A.** inactive

**Q.** What does the source list for CN1CCN(c2ccc([N+](=O)[O-])c3no[n+]([O-])c23)CC1?
**A.** Potency [1]: inactive; Potency [2]: inactive; Potency [3]: inactive

**Q.** For CC1(C)CC/C(=C/c2ccc(Cl)cc2)C1(O)Cn1cncn1 (stereo not drawn), which Potency [1] is on record?
**A.** inactive

**Q.** With CC(N[C@H]1C[C@H]1c1ccccc1)c1ccc2c(c1)OCCO2 (stereo partly drawn) as the compound, how does the Potency [1] read?
**A.** inactive

**Q.** And the Potency [2]?
**A.** inactive

**Q.** With CN(C)[C@@H]1C(=O)C(C(N)=O)=C(O)[C@@]2(O)C(=O)C3=C(O)c4c(O)cccc4[C@@](C)(O)[C@H]3[C@H](O)[C@@H]12 as the compound, how does the outcome [4] read?
**A.** inactive

**Q.** And the Potency [5]?
**A.** 19.7 µM (active) and 7.82 µM (active)

**Q.** Which results are given for CCNC(=O)CC1N=C(c2ccc(Cl)cc2)c2cc(OC)ccc2-n2c(C)nnc21 (stereo not drawn)?
**A.** Potency [1]: inactive; Potency [2]: inactive; Potency [3]: inactive

**Q.** With Cc1c(C(=O)Nc2cccc(C(F)(F)F)c2)cc(-c2ccccc2)n1CCCN1CCOCC1 as the compound, how does the Potency [1] read?
**A.** inactive

**Q.** What about the Potency [2] of the same compound?
**A.** inactive

**Q.** What about the Potency [3] of the same compound?
**A.** inactive

**Q.** Which Potency [1] does the source give for O=C(O)CNC(=O)c1c(O)c2ccccc2n(Cc2ccccc2)c1=O here?
**A.** inactive

**Q.** What about the Potency [2] of the same compound?
**A.** 12.6 µM (active)

**Q.** And the Potency [3]?
**A.** 11.2 µM (active)

**Q.** What does the source list for Cc1[nH]nc2ccc(-c3cncc(OC[C@@H](N)Cc4c[nH]c5ccccc45)c3)cc12?
**A.** Potency [1]: inactive; Potency [2]: inactive; Potency [3]: inactive

**Q.** Which Potency [1] does the source give for O=C(Nc1ccccc1-c1ccc(Cl)cc1)c1cccnc1Cl here?
**A.** inactive

**Q.** For COC1=C[C@@H]2[C@@H]3Cc4ccc(OC)c(O)c4[C@]2(CCN3C)CC1=O, which Potency [1] is on record?
**A.** inactive

**Q.** What about the Potency [3] of the same compound?
**A.** inactive
